Reference: PubChem BioAssay (Tox21)
Several values for one entry are separate records, joined by “and”; a condition that tells them apart may be missing. Identical values can stand only once. Results filed as inconclusive are left out. Activity calls are given as the source filed them. Unless noted, calls follow the shape of the dose curve; as a rule, active = well fitted curve in the direction sought with a large enough effect in the repeat runs; inconclusive = weak or mixed curves; inactive = no such curve, though single readings can be large; an effect the other way counts as inactive or inconclusive.

Legend:
[1] = target: Progesterone receptor (Homo sapiens) (UniProt P06401); experiment: qHTS assay to identify small molecule agonists of the progesterone receptor (PR) signaling pathway (AID 1346784; calls by dose curve; also: nearly all actives have a fitted effect of over 30% in size; also: potency is read from the fitted curve at half-maximal effect)
Progesterone receptor (Homo sapiens), sequence (P06401 whole entry, looked up): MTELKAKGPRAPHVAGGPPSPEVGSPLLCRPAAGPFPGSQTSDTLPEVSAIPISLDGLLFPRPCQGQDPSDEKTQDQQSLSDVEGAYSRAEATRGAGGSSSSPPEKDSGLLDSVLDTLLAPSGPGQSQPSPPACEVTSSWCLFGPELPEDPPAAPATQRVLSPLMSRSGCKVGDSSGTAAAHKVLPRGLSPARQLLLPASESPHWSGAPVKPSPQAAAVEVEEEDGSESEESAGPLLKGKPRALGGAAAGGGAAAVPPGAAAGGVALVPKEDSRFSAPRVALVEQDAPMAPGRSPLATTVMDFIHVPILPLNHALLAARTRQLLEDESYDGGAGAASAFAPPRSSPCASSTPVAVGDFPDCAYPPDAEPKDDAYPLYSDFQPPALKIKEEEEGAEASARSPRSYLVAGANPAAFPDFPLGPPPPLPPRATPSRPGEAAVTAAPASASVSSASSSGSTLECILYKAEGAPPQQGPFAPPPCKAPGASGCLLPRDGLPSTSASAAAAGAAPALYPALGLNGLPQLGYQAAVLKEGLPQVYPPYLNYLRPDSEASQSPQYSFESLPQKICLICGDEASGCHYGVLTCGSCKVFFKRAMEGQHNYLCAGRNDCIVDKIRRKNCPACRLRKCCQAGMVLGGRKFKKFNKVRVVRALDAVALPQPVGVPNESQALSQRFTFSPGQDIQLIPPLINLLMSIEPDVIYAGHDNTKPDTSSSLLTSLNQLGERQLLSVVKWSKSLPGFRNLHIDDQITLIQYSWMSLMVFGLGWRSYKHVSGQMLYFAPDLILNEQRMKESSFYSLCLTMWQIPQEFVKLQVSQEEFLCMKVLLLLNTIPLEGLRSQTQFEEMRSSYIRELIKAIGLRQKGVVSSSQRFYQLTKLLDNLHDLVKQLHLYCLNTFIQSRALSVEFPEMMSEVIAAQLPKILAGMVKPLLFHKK
Outline: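 Using charcoal-stripped serum (2%) to limit endogenous steroids, PR-UAS-bla HEK 293T cells received compounds for 16 hr at 37C after 6 hr plating; beta-lactamase FRET fluorescence was recorded following 2 hr substrate loading at room temperature.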

[2] = target: Progesterone receptor (Homo sapiens) (UniProt P06401); experiment: qHTS assay to identify small molecule antagonists of the progesterone receptor (PR) signaling pathway (AID 1346795; active = well fitted inhibition curve with a large enough effect in the signal ratio in the repeat runs, not every such curve was filed as active; the % refers to the signal ratio; also: potency is read from the fitted curve at half-maximal effect)
Outline: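 Inhibition of R5020-induced (1 nM final) beta-lactamase reporter signal in PR-UAS-bla HEK293T cells was scored by FRET fluorescence after overnight (16 hr) compound treatment.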

[3] = qHTS assay to identify small molecule antagonists of the TGF-beta/Smad signaling pathway - cell viability counter screen (AID 1346824); also: nearly all actives have a fitted effect of over 50% in size; also: potency is read from the fitted curve at half-maximal effect
Outline: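 Cytotoxicity counter-screen run in the same wells as the beta-lactamase Smad reporter read: CellTiter-Glo luminescence after 30 min at room temperature. HEK 293T SBE-bla cells had 5 hr compound exposure at 37 C with TGF-beta1 (0.25 ng/mL stock).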

[4] = qHTS assay to identify small molecule agonists of the TGF-beta/Smad signaling pathway - cell viability counter screen (AID 1346829); also: nearly all actives have a fitted effect of over 45% in size; also: potency is read from the fitted curve at half-maximal effect
Outline: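 SBE-bla HEK 293T cells plated overnight, compound exposure 5 hr at 37 C. Viability read in the same wells by CellTiter-Glo luminescence after 30 min at room temperature, following the beta-lactamase read.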

[5] = qHTS assay to identify small molecule agonists of the TGF-beta/Smad signaling pathway (AID 1346859; active = well fitted activation curve with a large enough effect in the signal ratio in the repeat runs, not every such curve was filed as active; the % refers to the signal ratio; also: series mostly up to about 77 µM)
Outline: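 Stable Smad binding element-beta-lactamase HEK 293T cells; 5 hr compound exposure at 37 C under 5% CO2; 2 hr room-temperature substrate step; fluorescence excited at 405 nm, collected at 460 nm and 530 nm.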

[6] = target: Thyrotropin-releasing hormone receptor (Homo sapiens) (UniProt P34981); experiment: qHTS assay to identify small molecule antagonists of the thyrotropin-releasing hormone receptor (TRHR) signaling pathway (AID 1346877; active = well fitted inhibition curve with a large enough effect in the repeat runs, not every such curve was filed as active; also: potency is read from the fitted curve at half-maximal effect)
Thyrotropin-releasing hormone receptor (Homo sapiens), sequence (P34981 whole entry, looked up): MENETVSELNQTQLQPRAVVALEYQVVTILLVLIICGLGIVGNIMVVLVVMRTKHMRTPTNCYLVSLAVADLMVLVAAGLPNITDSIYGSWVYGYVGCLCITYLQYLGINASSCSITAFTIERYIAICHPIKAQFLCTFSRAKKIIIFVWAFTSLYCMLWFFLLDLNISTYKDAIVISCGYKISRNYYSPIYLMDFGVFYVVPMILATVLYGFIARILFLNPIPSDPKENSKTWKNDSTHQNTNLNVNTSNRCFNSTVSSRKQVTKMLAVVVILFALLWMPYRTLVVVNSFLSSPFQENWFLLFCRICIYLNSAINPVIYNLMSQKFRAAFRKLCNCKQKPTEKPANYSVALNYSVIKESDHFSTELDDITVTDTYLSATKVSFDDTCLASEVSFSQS
Outline: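 Overnight-plated (18 h, 37 °C) HEK293 cells expressing TRHR were dye-loaded 2 h, treated with compound, then stimulated with TRH at 1 nM final. Fluorescence intensity was captured every second for 3 min.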

[7] = qHTS assay to identify small molecule agonists of the estrogen receptor alpha (ER-alpha) signaling pathway in the presence of an antagonist - cell viability counter screen (AID 1259386);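 also: series mostly up to about 92 µM; cells exposed to compounds for 22 h at 37 °C before the viability read; nearly all actives have a fitted effect of over 30% in size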
Outline: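 The test measures whether compounds kill ER-alpha reporter cells (VM7Luc4E2) under antagonist co-treatment (ICI-182,780, 10.0nM). Fluorescence from CellTiter-Fluor is read after a 22hr exposure.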

[8] = target: Thyrotropin-releasing hormone receptor (Homo sapiens) (UniProt P34981); experiment: qHTS assay to identify small molecule agonists of the thyrotropin-releasing hormone receptor (TRHR) signaling pathway (AID 1346891; calls by dose curve; also: potency is read from the fitted curve at half-maximal effect;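 as to activation: HEK293 cells expressing TRHR with calcium dye readout; series mostly up to about 58 µM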)
Outline: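 In 1536-format, 1500 TRHR-Hek293 cells per well grew 18 h, took up calcium dye for 2 h at 37 °C, received compound, and were read kinetically; 15-point titrations, triplicates.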

[9] = qHTS assay to identify small molecule agonists of the progesterone receptor (PR) signaling pathway - cell viability counter screen (AID 1346799; calls by dose curve; also: nearly all actives have a fitted effect of over 45% in size; also: potency is read from the fitted curve at half-maximal effect)
Outline: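 Cytotoxicity in PR-bla HEK293T cells: 16 h compound, 37C; CellTiter-Glo added post-FRET read; luminescence after 30 min RT.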

[10] = qHTS assay to identify small molecule antagonists of the progesterone receptor (PR) signaling pathway - cell viability counter screen (AID 1346798); also: nearly all actives have a fitted effect of over 50% in size; also: potency is read from the fitted curve at half-maximal effect
Outline: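 ATP content as viability readout: CellTiter-Glo luminescence, 30 min room temperature, in PR-UAS-bla HEK293T cells after 16 hr compound/R5020 treatment at 37C and 5% CO2.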

Measured: Potency

O=C1C[C@@H]2OCC=C3CN4CC[C@]56c7ccccc7N1[C@H]5[C@H]2[C@H]3C[C@H]46
inactive: [1] | [2] | [3] | [4] | [5] | [6]

C#CCC1=C(C)C(OC(=O)C2C(C=C(C)C)C2(C)C)CC1=O (stereo not given)
inactive: [7] | [3] | [4] | [5] | [6] | [8]

CNC(C)(C)Cc1ccccc1
inactive: [1] | [2] | [9] | [3] | [4] | [5]

O=[N+]([O-])c1ccc(CCl)cc1
not listed: [6] | [7] | [8]
inactive: all other assays above

CCCCCCCc1ccc(O)cc1
active: [2] 21.7 µM
not listed: [4] | [7] | [9]
inactive: all other assays above

CCC(C)c1cccc(C(C)CC)c1O (stereo not given)
not listed: [2] | [7] | [8]
inactive: all other assays above

CC1CCCC1
inactive: [2] | [9] | [3] | [6] | [8]
active: [1] 53.6 µM

O=P(Cl)(Cl)Cl
not listed: [7]
inactive: all other assays above

CCCCCON=O
not listed: [6] | [7] | [8]
inactive: all other assays above

C[C@H]1[C@H](c2ccc(Cl)cc2)SC(=O)N1C(=O)NC1CCCCC1
inactive: [1] | [4] | [5] | [6] | [8]
active: [2] 13.7 µM

Oc1cc(Cl)c(Cl)c(Cl)c1Cl
active: [2] 21.2 µM
not listed: [3] | [5] | [7]
inactive: all other assays above

CC(Cc1ccc(O)cc1)NCC(O)c1cc(O)cc(O)c1 (stereo not given)
not listed: [7]
inactive: all other assays above

CCO/N=C(\CC)C1=C(O)CC(c2c(C)cc(C)cc2C)CC1=O (stereo not given)
inactive: [1] | [3] | [4] | [5]

CC(C)N(C(=O)CCl)c1ccccc1
active: [10] 61.1 µM and 48.6 µM
inactive: [1] | [9] | [5] | [6] | [8]

CCOP(=O)(OCC)Oc1cc(C)nc(C(C)C)n1
not listed: [3] | [7] | [8]
inactive: all other assays above

NC1CCC(CC2CCC(N)CC2)CC1 (stereo not given)
active: [9] 26.8 µM
inactive: [1] | [2] | [3] | [5] | [6]

CSC(=O)c1c(C(F)F)nc(C(F)(F)F)c(C(=O)SC)c1CC(C)C
active: [2] 30.5 µM
not listed: [7] | [10]
inactive: all other assays above

CC(C)C(Br)C(=O)NC(N)=O (stereo not given)
not listed: [7] | [8]
inactive: all other assays above

CC(C)=CC1C(C(=O)OC(C#N)c2cccc(Oc3ccccc3)c2)C1(C)C (stereo not given)
not listed: [2] | [4] | [7]
inactive: all other assays above

CC(C)=CCN1CC[C@@]2(C)c3cc(O)ccc3C[C@@H]1[C@@H]2C
not listed: [1] | [7] | [10]
inactive: all other assays above

COP(=O)(OC)Oc1ccc([N+](=O)[O-])cc1
inactive: [3] | [4] | [5] | [6] | [8]

FC(F)C(F)(F)OCC(Cn1cncn1)c1ccc(Cl)cc1Cl (stereo not given)
active: [2] 19.2 µM
inactive: [4] | [5] | [6] | [8]

CC(Cc1ccc(OCC(=O)O)cc1)NCC(O)c1csc(C(F)(F)F)n1 (stereo not given)
not listed: [1] | [7]
inactive: all other assays above

Cc1nn(-c2cc(NS(C)(=O)=O)c(Cl)cc2Cl)c(=O)n1C(F)F
not listed: [1] | [7] | [10]
inactive: all other assays above

CC(C)NCC(O)c1ccccc1Cl (stereo not given)
not listed: [1] | [7] | [9]
inactive: all other assays above

O=S(=O)(NS(=O)(=O)C(F)(F)F)C(F)(F)F
inactive: [10] | [9] | [3] | [4] | [5]

N#CCCl
inactive: [2] | [3] | [4] | [5]

O=C1C2(Cl)C3(Cl)C4(Cl)C(Cl)(Cl)C5(Cl)C3(Cl)C1(Cl)C5(Cl)C24Cl (stereo not given)
active: [2] 29.3 µM | [6] 28.9 µM | [8] 30.4 µM and 37.3 µM
inactive: [3] | [5]

Nc1ccc(Cl)cc1C(=O)c1ccccc1F
not listed: [1] | [2] | [7]
inactive: all other assays above

CN(C)c1ccc(N)cc1
inactive: [10] | [3] | [5] | [6]

CNC(=O)O/N=C(\C)C(C)S(C)(=O)=O (stereo not given)
inactive: [3] | [4] | [5]

O=[N+]([O-])[O-].[Tl+]
inactive: [10] | [3] | [4] | [5]

N#Cc1c[nH]cc1-c1cccc2c1OC(F)(F)O2
inactive: [10] | [3] | [5] | [6] | [8]

O=[N+]([O-])c1cc(C(F)(F)F)c(Cl)c([N+](=O)[O-])c1Nc1ncc(C(F)(F)F)cc1Cl
active: [10] 24.3 µM | [9] 27.3 µM | [3] 30.9 µM | [4] 43.6 µM | [6] 15.1 µM
inactive: [8]

CSSC
inactive: [3] | [4] | [5] | [6] | [8]

c1ccc2c(c1)cc1ccc3cccc4ccc2c1c34
inactive: [9] | [3] | [4] | [6]

CCOP(=O)(OCC)Oc1nc(Cl)c(Cl)cc1Cl
active: [2] 5.42 µM
inactive: [10] | [3] | [5] | [6]

CN1C(=O)[C@@H](NC(=O)c2cc3ccccc3[nH]2)N=C(c2ccccc2)c2ccccc21
not listed: [1] | [7]
inactive: all other assays above

CC(=O)[O][Pb]([c]1ccccc1)([c]1ccccc1)[c]1ccccc1
active: [10] 4.33 µM | [9] 4.33 µM | [3] 4.9 µM

Oc1ccc([C@H]2CNCc3c2ccc(O)c3O)cc1O
not listed: [1] | [7]
inactive: all other assays above

CCN1CCC2(CC1)COc1cc3c(cc12)N(C(=O)c1ccc(-c2ccc(-c4nnc(C)o4)cc2C)cc1)CC3
inactive: [6]
active: [10] 25.2 µM | [9] 8.93 µM

CNC(=O)Oc1cc(C)cc(C(C)C)c1
inactive: [2] | [3] | [4] | [5] | [6]

C=C(C)C(=O)[O][Sn]([CH2]CCC)([CH2]CCC)[CH2]CCC
active: [2] 1.09 µM | [9] 2.17 µM | [3] 1.38 µM | [4] 1.1 µM | [6] 2.69 µM | [8] 11 µM

CCC[CH2][Sn]([CH2]CCC)([O]C(C)=O)[O]C(C)=O
inactive: [3] | [4]
active: [2] 0.195 µM | [9] 0.978 µM

ClC1=C(Cl)[C@]2(Cl)[C@@H]3[C@H]4C[C@H]([C@@H]5O[C@H]45)[C@@H]3[C@@]1(Cl)C2(Cl)Cl
inactive: [1] | [3] | [4] | [5] | [6] | [8]

O.O.O.O.O.O.O.O=S(=O)([O-])[O-].[Co+2]
inactive: [3] | [4] | [5]

Nc1c(Cl)c(Cl)c(Cl)c(Cl)c1Cl
inactive: [4] | [5] | [6]
active: [1] 1.22 µM

COc1ccc2[nH]cc(CCN(C(C)C)C(C)C)c2c1
inactive: [10] | [3] | [4] | [5]

COC(=O)N(OC)c1ccccc1COc1ccn(-c2ccc(Cl)cc2)n1
active: [2] 4.86 µM
inactive: [3] | [4] | [5] | [6]

N#CC(C#N)=NNc1cccc(Cl)c1
inactive: [4] | [6] | [8]
active: [2] 13.7 µM

CC(Cc1ccccc1)N(C)Cc1ccco1 (stereo not given)
not listed: [1] | [2] | [7]
inactive: all other assays above

CN1CCc2cc3c(cc2C1O)OCO3 (stereo not given)
inactive: [2] | [10] | [9] | [3] | [4] | [6]

O=C(NC(=O)c1c(F)cccc1F)Nc1ccc(Oc2ccc(C(F)(F)F)cc2Cl)cc1F
inactive: [2] | [4] | [5] | [6] | [8]

CCC(OC(C)=O)C(CC(C)NC)(c1ccccc1)c1ccccc1 (stereo not given)
inactive: [4] | [5] | [6] | [8]
active: [2] 54.9 µM

[O]=[Cr](=[O])([OH])[O][Cr](=[O])(=[O])[OH]
inactive: [9] | [5]
active: [3] 27.8 µM and 24.5 µM | [4] 24.8 µM and 24.5 µM

CCOP(=S)(OCC)Oc1cc(C)nc(N(CC)CC)n1
inactive: [9] | [3] | [4] | [5] | [6]

CC1=C2C[C@H]3[C@@H](CC=C4C[C@@H](O)CC[C@@]43C)[C@@H]2CC[C@]12O[C@@H]1C[C@H](C)CN[C@H]1[C@H]2C
inactive: [3] | [5] | [6] | [8]

Cc1ccccc1OP(=O)(Oc1ccccc1C)Oc1ccccc1C
inactive: [10] | [9] | [3] | [4] | [5] | [6]

[F][Sn]([c]1ccccc1)([c]1ccccc1)[c]1ccccc1
active: [10] 1.37 µM | [9] 1.54 µM | [3] 1.38 µM | [6] 3.38 µM | [8] 4.36 µM
